Results reported in PubChem BioAssay AID1159580 (chemical genetic matrix, 2015).
“And” between values parts separate entries of the source, which are not always exact repeats. Equal values may be shown once. Screen size: about 5,500 compounds; about 2,000 (36%) were called active. Not shown: some 18% with an inconclusive outcome. Cut-off read from the data, not from the text of the source: active = normalized growth mostly below about 0.91 (no sharp cut-off); inconclusive = no clear call, values can overlap the other calls; inactive = mostly above about 0.92. The list shows a part of the results.

Assay: chemical genetic growth profiling, strain panel (AID 1159580);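 note: tested at 20 µM; growth read once vehicle control cultures reached saturation at 30 °C; 1 = growth at the plate median or of vehicle wells; lower values mean less growth of the strain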
Details: S. cerevisiae deletion strains, growth OD

Measured: normalized growth

CNCCC=C1c2ccccc2CCc2ccccc21
active: locus YAL026C, strain drs2, hits give low values 0.854
inactive: locus YAL013W, strain DEP1, hits give low values 1.01 | locus YAL021C, strain ccr4, hits give low values 0.919 | locus YAL030W, strain snc1, hits give low values 0.975 | locus YAL040C, strain CLN3, hits give low values 1.01 | locus YBL061C, strain skt5, hits give low values 0.983 | locus YBR009C, strain hhf1, hits give low values 0.989 | locus YBR021W, strain FUR4, hits give low values 1.02 | locus YBR023C, strain chs3, hits give low values 0.956 | locus YBR171W, strain sec66, hits give low values 0.952 | locus YBR229C, strain ROT2, hits give low values 1.01 | locus YBR231C, strain swc5, hits give low values 0.996 | locus YBR279W, strain paf1, hits give low values 0.971 | locus YCL011C, strain gbp2, hits give low values 0.965 | locus YCL016C, strain dcc1, hits give low values 0.946 | locus YCL029C, strain bik1, hits give low values 1.04 | locus YCL061C, strain MRC1 (second series), hits give low values 0.998 | locus YCL061C, strain MRC1, hits give low values 0.981 | locus YCL069W, strain vba3, hits give low values 0.976 | locus YCR088W, strain abp1, hits give low values 0.978 | locus YDL005C, strain med2, hits give low values 0.955 | locus YDL035C, strain GPR1, hits give low values 1 | locus YDL040C, strain nat1, hits give low values 0.974 | locus YDL074C, strain BRE1, hits give low values 1.03 | locus YDL101C, strain DUN1, hits give low values 1.02 | locus YDL134C, strain PPH21, hits give low values 1.01 | locus YDL185W, strain tfp1, hits give low values 1.02 | locus YDL192W, strain arf1, hits give low values 1.02 | locus YDR001C, strain nth1, hits give low values 0.986 | locus YDR069C, strain doa4, hits give low values 0.929 | locus YDR101C, strain arx1, hits give low values 1.03 | locus YDR137W, strain rgp1, hits give low values 1.1 | locus YDR150W, strain NUM1, hits give low values 1.01 and 1 | locus YDR159W, strain sac3, hits give low values 0.955 | locus YDR162C, strain NBP2, hits give low values 1 | locus YDR195W, strain ref2 1 | locus YDR297W, strain sur2, hits give low values 0.99 | locus YDR318W, strain mcm21, hits give low values 1.03 | locus YDR334W, strain swr1, hits give low values 0.957 | locus YDR335W, strain msn5, hits give low values 0.963 | locus YDR363W, strain ESC2, hits give low values 0.951 | locus YDR388W, hits give low values 1.02 | locus YDR392W, strain spt3, hits give low values 0.939 | locus YDR502C, strain sam2, hits give low values 1.03 | locus YEL003W, strain gim4, hits give low values 0.972 | locus YEL037C, strain rad23, hits give low values 0.967 | locus YEL061C, strain CIN8 (second series), hits give low values 0.972 | locus YEL061C, strain CIN8, hits give low values 1.01 | locus YER002W, strain NOP16, hits give low values 1.03 | locus YER015W, strain faa2, hits give low values 0.978 | locus YER016W, strain bim1, hits give low values 0.97 | locus YER110C, hits give low values 1.01 | locus YER111C, strain swi4, hits give low values 0.953 | locus YER155C, strain BEM2 (second series), hits give low values 0.917 | locus YER155C, strain BEM2, hits give low values 1 | locus YER167W, strain BCK2, hits give low values 1 | locus YFR010W, strain ubp6, hits give low values 0.958 | locus YGL078C, strain dbp3, hits give low values 1.01 | locus YGL086W, strain mad1, hits give low values 1.01 | locus YGL167C, strain pmr1, hits give low values 0.971 | locus YGL173C, strain kem1, hits give low values 0.968 | locus YGL227W, strain vid30, hits give low values 0.966 | locus YGL240W, strain doc1, hits give low values 1.01 | locus YGL248W, strain PDE1, hits give low values 1.01 | locus YGL253W, strain hxk2, hits give low values 0.981 | locus YGR078C, strain PAC10, hits give low values 1.03 and 0.991 | locus YGR135W, strain pre9, hits give low values 1.02 | locus YGR229C, strain SMI1, hits give low values 1.03 and 0.97 | locus YGR252W, strain gcn5, hits give low values 1.14 | locus YHR013C, strain ard1, hits give low values 0.885 | locus YHR027C, strain rpn1, hits give low values 0.978 | locus YHR030C, strain SLT2, hits give low values 1.01 and 0.966 | locus YHR079C, strain IRE1 (second series), hits give low values 1.03 | locus YHR079C, strain IRE1, hits give low values 0.974 | locus YHR094C, strain hxt1, hits give low values 1.01 | locus YHR129C, strain ARP1, hits give low values 1.01 | locus YHR142W, strain chs7, hits give low values 0.961 | locus YHR200W, strain rpn10, hits give low values 1.02 | locus YIL066C, strain RNR3, hits give low values 1.02 | locus YIL073C, strain SPO22, hits give low values 1.09 | locus YIL125W, strain kgd1, hits give low values 1.01 | locus YIR030C, strain dcg1, hits give low values 1.02 | locus YJL092W, strain hpr5, hits give low values 0.991 | locus YJL095W, strain BCK1 (second series), hits give low values 0.965 | locus YJL095W, strain BCK1, hits give low values 1.01 and 0.961 | locus YJL115W, strain asf1, hits give low values 0.961 | locus YJL129C, strain trk1, hits give low values 0.978 | locus YJL134W, strain LCB3, hits give low values 1.01 | locus YJL154C, strain vps35, hits give low values 0.973 | locus YJL164C, strain tpk1, hits give low values 0.978 | locus YJL166W, strain qcr8, hits give low values 0.989 | locus YJL168C, strain set2, hits give low values 1.01 | locus YJL187C, strain SWE1 (second series), hits give low values 1.02 | locus YJR043C, strain POL32, hits give low values 1.02 | locus YJR066W, strain TOR1, hits give low values 0.923
